The panel holds about 83,000 compounds, 20% with a hit somewhere; the sample as a whole holds those more often.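 Plates (96-well) were seeded with cells, treated with compound at one concentration, and incubated for 48 hours before percent growth was determined.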 A number with no mark means an inactive call. The source made the active and inactive calls. The calls were made as follows: active = growth percent below 10; inactive = the rest.

The experiment deals with UACC-257 melanoma. Briefly: NCI-60 one-dose screen, 48 h (100 = growth as untreated, 0 = no growth, -100 = all killed). The settings on record: 10 µM unless noted.
As for `O=C1/C(=C\c2cccn2Cc2ccc(F)cc2)c2ccccc2N1c1c(Cl)cccc1Cl`, the growth is 90.3%.
On to `CC(C)(C)c1ccc(Cn2c(-c3nonc3N)nc3ccccc32)cc1`, for which the growth was 76.8%.
Turning to `CSC(=S)N/N=C(\C)c1ccccn1`, the growth was 7.4% (active).
Turning to `CCC(C)C1NC(=O)c2nc(oc2-c2ccccc2)-c2csc(n2)-c2csc(n2)-c2nc(oc2C)-c2coc(n2)CNC(=O)C(C(C)CC)NC1=O` (stereo not drawn), the growth is -66.2% (active).
As for `CCOC(=O)C1=C(C)NC(SCc2nnc(-c3ccc(Cl)cc3)o2)=NC1c1ccc(Br)cc1` (stereo not drawn), the growth was 73%.
Turning to `CC(CN1CCN(C)CC1)CN1c2ccccc2Sc2ccc(C(F)(F)F)cc21` (stereo not drawn), the growth was 30%.
As for `Cc1[nH]nc2ccc3nc(-c4ccc5[nH]ncc5c4)c4c(c3c12)CCCC4`, the figure is 50.6%; as for `CCCOC(=O)C1c2cc3c(cc2CC(C)C1C(=O)OCCC)OCO3` (stereo not drawn), 76.9%; as for `COc1cc(C2CC(c3ccc(Nc4ccnc5cc(Cl)ccc45)cc3)=NN2c2ccccc2)cc(OC)c1OC` (stereo not drawn), 84.7%.
Regarding `CC(=O)c1c(C)nc(-c2cc(C)cc(Cl)c2)nc1-c1cccc(Oc2ccccc2)c1`, the growth was 81.1%.
With `CC(C)NC(=O)OCC#CCOC(=O)NC(C)C`, the growth was 105%.
As for `Cc1nc2c(-c3cnc(N)nc3)nc(N3CCOCC3)nc2n1C(C)C`, the growth was -23% (active).
The result for `[Ag].[Ag].[NH-]S(=O)(=O)c1ccc(N=Nc2cc(N=Nc3ccc(S([NH-])(=O)=O)cc3)c3c(NC(=O)C(Cl)Cl)cccc3c2OC(=O)C(Cl)Cl)cc1.[c-]1nccs1.[c-]1nccs1` reads 82.4%.

(Values after PubChem BioAssay (NCI).)
